Source: ChEMBL document CHEMBL1157539, “Thousands of chemical starting points for antimalarial lead identification” (Nature, 2010)

Assays:
Format in all cases: functional
Plasmodium falciparum [1] = assay: GSK_TCMDC: Inhibition of Plasmodium falciparum 3D7 in whole red blood cells, using parasite LDH activity as an index of growth. Test compounds present at 2uM
Plasmodium falciparum [2] = assay: GSK_TCMDC: Inhibition of Plasmodium falciparum Dd2 in whole red blood cells, using parasite LDH activity as an index of growth. Test compounds present at 2uM
HepG2 = assay: GSK_TCMDC: Percent inhibition of human HepG2 cell line. Test compounds present at 10uM.

SMILES	Inhibition (Plasmodium falciparum [1]) [%]	Inhibition (Plasmodium falciparum [2]) [%]	Inhibition (HepG2) [%]
CCNc1cc(C)nc(Nc2ccc(C)cc2)n1	100	85	12
COCCNCc1cccc(-c2ccccc2CN(C(=O)c2ccc3c(c2)OCO3)c2ccc(OC)cc2)c1.O=C(O)C(F)(F)F	90	46	6
COc1ccc2ncc(F)c(CCN3CCC(NCc4cnc5c(c4)NC(=O)CS5)CC3)c2c1.Cl	99	16	16
O=C(O)C(F)(F)F.c1cc(-c2ccc(CN3CCCC3)cc2)cc(-c2nc3ccccc3[nH]2)c1	100	52	25
COc1ccc2nccc([C@@H](O)CN3CCC(NCc4cc5ccccn5n4)CC3)c2c1.O=C(O)C(=O)O	99	18	7
O=C(NC1CC1)c1ccc(Nc2nccc(-c3c(-c4cccc(NC(=O)c5c(F)cccc5F)c4)nn4ccccc34)n2)cc1	94	96	84
COc1ccc(NC(=O)Nc2ccc(-c3ccc(-c4nc5ccccc5[nH]4)cc3)cc2)cc1	100	27	22
CCCNCc1ccc(-c2ccc(CN(CC3CCCO3)C(=O)C3CC(=O)c4ccccc43)cc2)nc1.O=C(O)C(F)(F)F (stereo not given)	100	65	0
COc1ccc(-c2cc(-c3nc4cc(CN)ccc4[nH]3)c(=O)n(C)c2)cc1OC	85	56	0
Cn1cccc1C(=O)NCC(CCNc1cc(=O)c2ccccc2[nH]1)NCc1cc(Br)cc(Br)c1 (stereo not given)	92	52	0
